Legend:
[1] = biological target: T1, Inhibitor of nuclear factor kappa-B kinase subunit epsilon (Homo sapiens) (UniProt Q14164); settings: at 1 µM;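 further: reported values are averaged percent inhibition figures against human IKKε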
T1 sequence (whole entry): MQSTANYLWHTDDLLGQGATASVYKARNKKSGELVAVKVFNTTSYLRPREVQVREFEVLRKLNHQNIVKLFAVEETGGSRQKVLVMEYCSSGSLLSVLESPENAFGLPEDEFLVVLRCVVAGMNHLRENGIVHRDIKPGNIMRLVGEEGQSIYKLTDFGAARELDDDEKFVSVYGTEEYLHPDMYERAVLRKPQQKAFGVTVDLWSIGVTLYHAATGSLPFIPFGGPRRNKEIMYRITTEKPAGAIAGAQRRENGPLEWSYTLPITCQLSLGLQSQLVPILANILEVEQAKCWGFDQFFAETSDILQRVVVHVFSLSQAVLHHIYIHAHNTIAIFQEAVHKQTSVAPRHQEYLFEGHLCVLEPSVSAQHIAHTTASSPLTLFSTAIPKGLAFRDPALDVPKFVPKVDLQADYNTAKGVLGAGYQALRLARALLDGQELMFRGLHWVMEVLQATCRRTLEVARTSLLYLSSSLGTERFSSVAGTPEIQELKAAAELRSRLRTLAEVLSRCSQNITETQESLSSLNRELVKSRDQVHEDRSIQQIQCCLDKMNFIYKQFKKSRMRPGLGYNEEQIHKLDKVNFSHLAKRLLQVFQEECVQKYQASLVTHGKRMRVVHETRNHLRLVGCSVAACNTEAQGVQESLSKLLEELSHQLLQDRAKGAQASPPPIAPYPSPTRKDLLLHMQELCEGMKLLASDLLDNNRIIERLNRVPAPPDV

[2] = biological target: T2, Serine/threonine-protein kinase Nek1 (Homo sapiens) (UniProt Q96PY6); settings: at 0.1 µM
T2 sequence (whole entry): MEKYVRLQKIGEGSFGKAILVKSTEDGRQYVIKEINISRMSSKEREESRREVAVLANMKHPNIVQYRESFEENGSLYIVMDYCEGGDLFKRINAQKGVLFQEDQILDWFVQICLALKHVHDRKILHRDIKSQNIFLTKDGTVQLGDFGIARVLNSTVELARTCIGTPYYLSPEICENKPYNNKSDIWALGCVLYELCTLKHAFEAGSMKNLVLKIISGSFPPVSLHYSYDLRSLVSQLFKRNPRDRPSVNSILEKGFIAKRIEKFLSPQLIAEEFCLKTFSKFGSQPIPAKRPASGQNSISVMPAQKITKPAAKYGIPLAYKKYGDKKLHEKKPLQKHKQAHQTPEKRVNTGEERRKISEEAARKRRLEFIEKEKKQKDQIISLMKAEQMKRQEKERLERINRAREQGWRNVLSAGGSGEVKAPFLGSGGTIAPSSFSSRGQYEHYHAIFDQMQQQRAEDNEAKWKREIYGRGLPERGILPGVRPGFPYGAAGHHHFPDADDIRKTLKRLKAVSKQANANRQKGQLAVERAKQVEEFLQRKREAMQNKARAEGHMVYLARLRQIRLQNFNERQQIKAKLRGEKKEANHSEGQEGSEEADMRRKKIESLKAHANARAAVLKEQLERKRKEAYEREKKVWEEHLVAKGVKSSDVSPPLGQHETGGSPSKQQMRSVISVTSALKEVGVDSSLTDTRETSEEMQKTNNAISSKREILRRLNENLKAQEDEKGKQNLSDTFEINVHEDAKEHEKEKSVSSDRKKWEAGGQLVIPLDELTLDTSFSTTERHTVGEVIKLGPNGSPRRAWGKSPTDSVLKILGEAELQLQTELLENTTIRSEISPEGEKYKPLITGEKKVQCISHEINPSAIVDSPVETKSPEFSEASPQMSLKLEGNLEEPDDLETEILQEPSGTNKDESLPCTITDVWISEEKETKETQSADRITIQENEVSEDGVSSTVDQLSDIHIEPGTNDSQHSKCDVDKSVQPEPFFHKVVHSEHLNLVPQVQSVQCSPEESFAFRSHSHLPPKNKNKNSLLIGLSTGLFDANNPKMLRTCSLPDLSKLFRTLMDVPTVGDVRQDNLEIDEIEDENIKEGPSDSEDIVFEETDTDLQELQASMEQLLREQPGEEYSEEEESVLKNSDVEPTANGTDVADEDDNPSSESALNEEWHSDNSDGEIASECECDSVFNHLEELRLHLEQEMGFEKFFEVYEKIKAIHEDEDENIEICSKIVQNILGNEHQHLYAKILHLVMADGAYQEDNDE

[3] = biological target: T2, Serine/threonine-protein kinase Nek1 (Homo sapiens); settings: at 1 µM
[4] = biological target: T3, Serine/threonine-protein kinase Nek2 (Homo sapiens) (UniProt P51955); settings: at 0.1 µM
T3 sequence (whole entry): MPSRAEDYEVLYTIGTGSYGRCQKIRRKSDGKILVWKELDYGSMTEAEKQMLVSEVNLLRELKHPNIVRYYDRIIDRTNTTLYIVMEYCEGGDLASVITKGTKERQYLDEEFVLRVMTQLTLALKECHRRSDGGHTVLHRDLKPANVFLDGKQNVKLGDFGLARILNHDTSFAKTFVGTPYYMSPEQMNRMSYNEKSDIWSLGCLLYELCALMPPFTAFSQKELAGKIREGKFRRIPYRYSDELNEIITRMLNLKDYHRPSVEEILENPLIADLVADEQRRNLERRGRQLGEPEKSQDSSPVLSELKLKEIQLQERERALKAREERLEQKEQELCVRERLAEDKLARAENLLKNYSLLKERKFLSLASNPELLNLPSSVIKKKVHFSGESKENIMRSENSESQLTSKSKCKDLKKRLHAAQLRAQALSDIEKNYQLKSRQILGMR

[5] = biological target: T3, Serine/threonine-protein kinase Nek2 (Homo sapiens); settings: at 1 µM
[6] = biological target: Serine/threonine-protein kinase Nek6 (Homo sapiens) (UniProt Q9HC98); settings: at 0.1 µM
Sequence of Serine/threonine-protein kinase Nek6 (Homo sapiens) (Q9HC98 whole entry): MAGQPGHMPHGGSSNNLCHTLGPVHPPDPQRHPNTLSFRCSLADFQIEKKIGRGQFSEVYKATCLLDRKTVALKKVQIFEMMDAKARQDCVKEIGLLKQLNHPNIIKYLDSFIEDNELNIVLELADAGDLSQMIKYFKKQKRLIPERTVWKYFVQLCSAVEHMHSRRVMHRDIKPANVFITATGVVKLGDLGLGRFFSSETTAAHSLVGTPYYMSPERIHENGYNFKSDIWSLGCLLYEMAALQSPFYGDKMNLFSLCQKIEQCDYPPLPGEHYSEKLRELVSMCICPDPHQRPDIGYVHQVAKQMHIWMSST

[7] = biological target: Serine/threonine-protein kinase Nek6 (Homo sapiens) (UniProt Q9HC98); settings: at 1 µM
[8] = biological target: Serine/threonine-protein kinase Nek7 (Homo sapiens) (UniProt Q8TDX7); settings: at 0.1 µM
Sequence of Serine/threonine-protein kinase Nek7 (Homo sapiens) (Q8TDX7 whole entry, looked up): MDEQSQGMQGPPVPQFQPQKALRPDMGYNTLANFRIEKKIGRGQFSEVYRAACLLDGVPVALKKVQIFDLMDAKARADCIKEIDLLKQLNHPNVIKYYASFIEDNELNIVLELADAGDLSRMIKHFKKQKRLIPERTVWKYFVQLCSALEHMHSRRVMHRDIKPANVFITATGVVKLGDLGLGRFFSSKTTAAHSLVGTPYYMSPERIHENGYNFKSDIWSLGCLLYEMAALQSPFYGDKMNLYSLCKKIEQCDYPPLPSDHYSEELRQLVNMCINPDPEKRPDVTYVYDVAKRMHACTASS

[9] = biological target: Serine/threonine-protein kinase Nek7 (Homo sapiens) (UniProt Q8TDX7); settings: at 1 µM
[10] = biological target: T4, Serine/threonine-protein kinase Nek9 (Homo sapiens) (UniProt Q8TD19); settings: at 0.1 µM
T4 sequence (whole entry): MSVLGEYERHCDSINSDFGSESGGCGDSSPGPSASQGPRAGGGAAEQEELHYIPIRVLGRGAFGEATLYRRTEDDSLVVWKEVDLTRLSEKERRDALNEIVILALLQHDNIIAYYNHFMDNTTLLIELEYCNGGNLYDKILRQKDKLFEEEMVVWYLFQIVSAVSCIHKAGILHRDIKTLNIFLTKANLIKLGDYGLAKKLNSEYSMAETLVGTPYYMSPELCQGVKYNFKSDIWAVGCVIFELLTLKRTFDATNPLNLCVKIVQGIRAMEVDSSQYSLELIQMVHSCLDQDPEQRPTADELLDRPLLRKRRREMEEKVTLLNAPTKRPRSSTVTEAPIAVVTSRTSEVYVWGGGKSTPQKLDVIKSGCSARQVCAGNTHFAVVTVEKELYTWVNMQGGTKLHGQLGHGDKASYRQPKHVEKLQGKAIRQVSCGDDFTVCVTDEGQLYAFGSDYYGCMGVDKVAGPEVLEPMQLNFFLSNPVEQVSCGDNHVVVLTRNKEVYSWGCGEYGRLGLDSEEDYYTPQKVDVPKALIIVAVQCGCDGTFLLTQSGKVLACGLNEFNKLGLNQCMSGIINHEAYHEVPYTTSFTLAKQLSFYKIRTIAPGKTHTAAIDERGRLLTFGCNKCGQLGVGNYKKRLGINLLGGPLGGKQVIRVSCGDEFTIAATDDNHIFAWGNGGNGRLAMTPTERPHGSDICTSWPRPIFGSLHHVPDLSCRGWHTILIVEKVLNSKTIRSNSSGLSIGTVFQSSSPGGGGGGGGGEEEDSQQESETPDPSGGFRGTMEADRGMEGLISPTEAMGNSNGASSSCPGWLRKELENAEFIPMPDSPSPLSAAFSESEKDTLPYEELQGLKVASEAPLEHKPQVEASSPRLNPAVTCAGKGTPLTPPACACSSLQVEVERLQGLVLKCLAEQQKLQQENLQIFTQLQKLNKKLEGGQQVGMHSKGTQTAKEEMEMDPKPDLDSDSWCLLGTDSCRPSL

[11] = biological target: T4, Serine/threonine-protein kinase Nek9 (Homo sapiens); settings: at 1 µM
[12] = biological target: Serine/threonine-protein kinase PLK1 (Homo sapiens) (UniProt P53350); settings: at 0.1 µM
Sequence of Serine/threonine-protein kinase PLK1 (Homo sapiens) (P53350 whole entry): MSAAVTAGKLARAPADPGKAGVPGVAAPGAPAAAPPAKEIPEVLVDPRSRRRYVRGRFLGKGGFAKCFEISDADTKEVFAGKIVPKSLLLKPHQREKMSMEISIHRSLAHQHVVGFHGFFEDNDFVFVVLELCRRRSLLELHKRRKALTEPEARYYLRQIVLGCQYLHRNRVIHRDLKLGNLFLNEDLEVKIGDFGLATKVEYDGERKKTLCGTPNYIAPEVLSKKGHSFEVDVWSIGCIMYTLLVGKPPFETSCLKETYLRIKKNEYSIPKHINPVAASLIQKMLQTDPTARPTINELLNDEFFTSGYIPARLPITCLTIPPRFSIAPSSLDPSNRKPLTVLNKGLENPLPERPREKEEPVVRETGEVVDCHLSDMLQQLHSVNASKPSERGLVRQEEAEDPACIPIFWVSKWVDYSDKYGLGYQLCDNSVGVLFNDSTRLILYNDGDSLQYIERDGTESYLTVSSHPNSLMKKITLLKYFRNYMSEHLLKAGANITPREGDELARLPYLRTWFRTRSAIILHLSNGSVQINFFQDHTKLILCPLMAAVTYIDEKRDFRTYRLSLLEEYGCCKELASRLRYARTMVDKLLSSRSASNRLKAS

[13] = biological target: Serine/threonine-protein kinase PLK1 (Homo sapiens) (UniProt P53350); settings: at 1 µM
[14] = biological target: T5, Dual specificity protein kinase TTK (Homo sapiens) (UniProt P33981); settings: at 0.1 µM
T5 sequence (whole entry): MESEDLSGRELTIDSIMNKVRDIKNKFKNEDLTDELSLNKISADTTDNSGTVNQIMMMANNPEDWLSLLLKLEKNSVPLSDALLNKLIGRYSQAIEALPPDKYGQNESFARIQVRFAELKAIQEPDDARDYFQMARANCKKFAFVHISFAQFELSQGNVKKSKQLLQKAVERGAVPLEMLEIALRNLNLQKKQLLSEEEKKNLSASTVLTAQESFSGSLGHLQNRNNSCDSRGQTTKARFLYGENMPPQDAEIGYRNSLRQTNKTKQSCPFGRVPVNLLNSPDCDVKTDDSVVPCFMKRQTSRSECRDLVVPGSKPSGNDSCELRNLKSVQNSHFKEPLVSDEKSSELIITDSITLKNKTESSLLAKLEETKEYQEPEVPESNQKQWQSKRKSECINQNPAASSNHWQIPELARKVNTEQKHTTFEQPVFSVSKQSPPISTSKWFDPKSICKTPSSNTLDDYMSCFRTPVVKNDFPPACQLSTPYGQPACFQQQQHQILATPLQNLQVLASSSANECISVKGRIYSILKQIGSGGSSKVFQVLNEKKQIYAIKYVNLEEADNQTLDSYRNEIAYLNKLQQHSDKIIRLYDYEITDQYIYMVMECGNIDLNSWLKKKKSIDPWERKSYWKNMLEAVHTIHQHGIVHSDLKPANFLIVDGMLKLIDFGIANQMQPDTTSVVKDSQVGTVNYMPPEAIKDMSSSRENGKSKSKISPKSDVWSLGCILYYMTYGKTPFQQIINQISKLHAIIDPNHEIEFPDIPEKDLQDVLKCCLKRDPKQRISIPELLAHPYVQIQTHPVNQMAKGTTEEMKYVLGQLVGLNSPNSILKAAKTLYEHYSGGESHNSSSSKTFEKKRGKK

[15] = tested on: T6, Receptor-type tyrosine-protein kinase FLT3 (Homo sapiens), P36888 [D835Y]; settings: at 1 µM
T6 sequence (whole entry): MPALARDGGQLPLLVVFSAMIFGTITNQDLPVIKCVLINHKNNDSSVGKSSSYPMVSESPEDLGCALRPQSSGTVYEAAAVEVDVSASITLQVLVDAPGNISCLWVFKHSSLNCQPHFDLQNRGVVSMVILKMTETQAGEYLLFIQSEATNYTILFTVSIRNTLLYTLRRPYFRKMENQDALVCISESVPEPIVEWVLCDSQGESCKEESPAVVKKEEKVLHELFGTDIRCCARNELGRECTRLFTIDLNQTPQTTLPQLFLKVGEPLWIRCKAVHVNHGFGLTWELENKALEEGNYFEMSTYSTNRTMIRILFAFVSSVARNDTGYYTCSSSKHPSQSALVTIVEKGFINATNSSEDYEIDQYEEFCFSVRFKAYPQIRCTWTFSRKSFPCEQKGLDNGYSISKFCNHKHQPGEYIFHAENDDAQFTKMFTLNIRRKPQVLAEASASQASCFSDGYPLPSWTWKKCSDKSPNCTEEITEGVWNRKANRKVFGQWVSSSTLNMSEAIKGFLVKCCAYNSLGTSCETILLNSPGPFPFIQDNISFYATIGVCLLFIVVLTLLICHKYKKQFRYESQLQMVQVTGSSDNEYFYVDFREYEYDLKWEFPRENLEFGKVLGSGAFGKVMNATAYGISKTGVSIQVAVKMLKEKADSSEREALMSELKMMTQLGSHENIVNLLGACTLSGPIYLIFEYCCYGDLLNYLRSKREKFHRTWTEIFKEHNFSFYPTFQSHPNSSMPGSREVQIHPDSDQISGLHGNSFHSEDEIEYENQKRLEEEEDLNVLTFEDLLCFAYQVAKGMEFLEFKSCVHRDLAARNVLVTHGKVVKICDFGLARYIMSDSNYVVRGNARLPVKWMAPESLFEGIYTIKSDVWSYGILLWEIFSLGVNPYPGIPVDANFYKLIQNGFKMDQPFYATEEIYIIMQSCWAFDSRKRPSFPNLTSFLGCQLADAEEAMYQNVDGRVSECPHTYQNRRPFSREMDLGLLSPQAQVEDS

[16] = biological target: Vascular endothelial growth factor receptor 3 (Homo sapiens) (UniProt P35916); settings: at 0.1 µM
Sequence of Vascular endothelial growth factor receptor 3 (Homo sapiens) (P35916 whole entry): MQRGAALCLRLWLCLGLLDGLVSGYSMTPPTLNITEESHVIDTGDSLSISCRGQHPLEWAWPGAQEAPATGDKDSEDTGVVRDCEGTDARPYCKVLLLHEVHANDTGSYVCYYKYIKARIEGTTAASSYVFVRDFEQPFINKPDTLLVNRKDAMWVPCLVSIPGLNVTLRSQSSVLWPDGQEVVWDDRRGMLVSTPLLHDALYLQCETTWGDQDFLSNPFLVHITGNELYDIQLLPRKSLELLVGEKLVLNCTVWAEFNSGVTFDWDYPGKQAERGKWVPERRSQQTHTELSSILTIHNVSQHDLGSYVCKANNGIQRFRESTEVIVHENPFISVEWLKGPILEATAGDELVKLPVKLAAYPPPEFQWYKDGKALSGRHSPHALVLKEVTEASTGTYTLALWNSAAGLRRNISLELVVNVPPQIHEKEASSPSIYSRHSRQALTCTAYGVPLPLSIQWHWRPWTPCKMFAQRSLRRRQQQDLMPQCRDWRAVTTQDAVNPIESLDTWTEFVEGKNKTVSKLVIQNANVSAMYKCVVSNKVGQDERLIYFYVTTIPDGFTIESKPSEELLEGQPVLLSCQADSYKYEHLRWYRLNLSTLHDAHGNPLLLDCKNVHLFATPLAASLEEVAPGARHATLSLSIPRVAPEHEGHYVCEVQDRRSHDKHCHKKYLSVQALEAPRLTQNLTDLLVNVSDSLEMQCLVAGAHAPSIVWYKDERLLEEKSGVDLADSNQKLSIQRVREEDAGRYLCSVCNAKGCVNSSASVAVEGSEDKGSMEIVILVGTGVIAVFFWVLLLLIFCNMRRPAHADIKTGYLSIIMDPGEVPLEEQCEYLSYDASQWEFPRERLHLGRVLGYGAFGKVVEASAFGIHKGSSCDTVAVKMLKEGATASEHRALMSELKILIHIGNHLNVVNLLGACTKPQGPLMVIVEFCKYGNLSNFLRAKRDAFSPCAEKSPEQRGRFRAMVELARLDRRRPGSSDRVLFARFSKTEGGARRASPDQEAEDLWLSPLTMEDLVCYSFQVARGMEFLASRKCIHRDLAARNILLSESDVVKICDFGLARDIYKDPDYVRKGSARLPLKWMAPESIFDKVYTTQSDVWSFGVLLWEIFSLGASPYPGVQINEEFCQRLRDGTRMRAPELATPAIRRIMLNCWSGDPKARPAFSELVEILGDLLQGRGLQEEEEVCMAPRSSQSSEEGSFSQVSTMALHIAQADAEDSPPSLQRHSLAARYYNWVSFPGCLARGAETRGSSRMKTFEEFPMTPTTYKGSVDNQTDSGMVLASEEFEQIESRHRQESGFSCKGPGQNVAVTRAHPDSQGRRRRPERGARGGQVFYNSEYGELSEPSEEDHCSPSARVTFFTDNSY

[17] = biological target: Vascular endothelial growth factor receptor 3 (Homo sapiens) (UniProt P35916); settings: at 1 µM
[18] = biological target: Macrophage colony-stimulating factor 1 receptor (Homo sapiens) (UniProt P07333); settings: at 0.1 µM
Sequence of Macrophage colony-stimulating factor 1 receptor (Homo sapiens) (P07333 whole entry): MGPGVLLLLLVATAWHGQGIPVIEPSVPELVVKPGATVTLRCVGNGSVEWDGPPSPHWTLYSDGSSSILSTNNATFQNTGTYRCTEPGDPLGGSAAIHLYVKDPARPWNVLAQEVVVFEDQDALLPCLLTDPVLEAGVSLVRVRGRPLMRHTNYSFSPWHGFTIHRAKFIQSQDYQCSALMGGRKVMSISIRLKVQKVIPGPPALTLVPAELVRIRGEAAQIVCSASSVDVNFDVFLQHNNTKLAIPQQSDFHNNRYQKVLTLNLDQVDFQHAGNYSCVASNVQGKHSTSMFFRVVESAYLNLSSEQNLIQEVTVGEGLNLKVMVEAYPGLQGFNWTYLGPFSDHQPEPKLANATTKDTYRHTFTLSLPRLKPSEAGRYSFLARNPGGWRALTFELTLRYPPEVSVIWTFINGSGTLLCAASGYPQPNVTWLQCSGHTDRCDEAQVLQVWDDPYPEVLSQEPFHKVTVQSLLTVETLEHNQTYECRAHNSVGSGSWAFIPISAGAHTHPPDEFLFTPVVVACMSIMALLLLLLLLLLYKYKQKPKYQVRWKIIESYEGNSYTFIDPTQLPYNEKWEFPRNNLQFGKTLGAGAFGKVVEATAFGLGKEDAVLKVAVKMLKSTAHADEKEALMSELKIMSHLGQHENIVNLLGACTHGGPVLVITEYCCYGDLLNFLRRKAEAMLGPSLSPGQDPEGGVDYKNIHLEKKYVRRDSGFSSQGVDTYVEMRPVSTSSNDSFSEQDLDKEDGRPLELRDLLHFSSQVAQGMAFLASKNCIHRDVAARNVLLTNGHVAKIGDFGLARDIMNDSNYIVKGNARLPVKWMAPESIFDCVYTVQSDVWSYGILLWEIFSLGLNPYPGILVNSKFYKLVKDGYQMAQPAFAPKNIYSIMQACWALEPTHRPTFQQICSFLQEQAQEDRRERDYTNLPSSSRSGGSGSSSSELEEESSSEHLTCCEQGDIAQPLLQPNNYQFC

[19] = biological target: Macrophage colony-stimulating factor 1 receptor (Homo sapiens) (UniProt P07333); settings: at 1 µM
[20] = biological target: Tyrosine-protein kinase Fyn (Homo sapiens) (UniProt P06241); settings: at 0.1 µM
Sequence of Tyrosine-protein kinase Fyn (Homo sapiens) (P06241 2-537 limits assumed): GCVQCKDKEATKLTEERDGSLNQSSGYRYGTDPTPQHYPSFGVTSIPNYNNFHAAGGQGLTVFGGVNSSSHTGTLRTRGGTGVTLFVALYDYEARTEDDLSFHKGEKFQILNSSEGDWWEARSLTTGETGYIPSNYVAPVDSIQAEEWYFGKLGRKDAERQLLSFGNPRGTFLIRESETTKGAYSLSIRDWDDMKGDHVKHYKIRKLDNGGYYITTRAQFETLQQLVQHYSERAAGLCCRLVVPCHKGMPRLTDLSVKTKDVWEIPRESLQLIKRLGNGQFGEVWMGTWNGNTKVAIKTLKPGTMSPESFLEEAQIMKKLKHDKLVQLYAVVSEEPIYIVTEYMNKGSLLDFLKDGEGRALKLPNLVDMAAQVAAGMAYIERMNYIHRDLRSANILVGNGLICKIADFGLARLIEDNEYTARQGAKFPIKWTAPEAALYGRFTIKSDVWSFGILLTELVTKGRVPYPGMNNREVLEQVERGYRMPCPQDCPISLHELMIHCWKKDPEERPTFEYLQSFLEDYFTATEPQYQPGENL

Row | SMILES | inhibition [1] | inhibition [2] | inhibition [3] | inhibition [4] | inhibition [5] | inhibition [6] | inhibition [7] | inhibition [8] | inhibition [9] | inhibition [10] | inhibition [11] | inhibition [12] | inhibition [13] | inhibition [14] | inhibition [15] | inhibition [16] | inhibition [17] | inhibition [18] | inhibition [19] | inhibition [20]
1 | CC(=O)Nc1cccc(C#Cc2cncnc2Nc2ccc(OCc3cccc(F)c3)c(Cl)c2)c1 | -0.15% | 1.85% | 1.3% | 1.33% | 2.68% | 1.9% | 1.16% | 2.97% | 2.6% | 1.96% | 2.42% | 2.3% | 2.89% | 3.58% | -2.98% | 2.87% | 3.83% | 0.82% | 4.6% | 0.68%
2 | COc1cc2ncn(-c3cc(OCc4ccccc4C(F)(F)F)c(C(=O)N(C)C)s3)c2cc1OC | 2.1% | 0.82% | 4.81% | 0.75% | 2.7% | 1.08% | -2.22% | 2.1% | 0.24% | 0.62% | 3.25% | 3.97% | 3.34% | 4.69% | 1.1% | 0.79% | 15.2% | 4.5% | 3.31% | 1.31%
3 | COc1ccc2c(-c3ccnc(Nc4cccc(OC(F)(F)F)c4)n3)cnn2n1 | 26.7% | 3.61% | 6.35% | 5.13% | 4.77% | 3.21% | 4.5% | 3.37% | 4.57% | 5.79% | 10.2% | 3.05% | 3.9% | 5.81% | 15.6% | 4.15% | 5.87% | 7.22% | 33.3% | 2.72%
